The text below walks through data of ChEMBL document CHEMBL4808148, “HDAC6 screening dataset using tau-based substrate in an enzymatic assay yields selective inhibitors and activators” (2021).

SMILES strings stand for the structures. Values joined by “and” are separate entries in the source; they are usually repeats but may differ in a detail not shown here. Identical values can stand only once. The campaign covered roughly 5,600 compounds. About 150 (2.7%) showed an effect of 50% or more. What follows is part of a selection rich in strong results, with near analogues and random picks from the rest.

As usually defined, the inhibition is the change of the read-out against control, counted positive when it falls.

This assay deals with T1, Protein deacetylase HDAC6 (Homo sapiens) (UniProt Q9UBN7).
T1 sequence (whole entry): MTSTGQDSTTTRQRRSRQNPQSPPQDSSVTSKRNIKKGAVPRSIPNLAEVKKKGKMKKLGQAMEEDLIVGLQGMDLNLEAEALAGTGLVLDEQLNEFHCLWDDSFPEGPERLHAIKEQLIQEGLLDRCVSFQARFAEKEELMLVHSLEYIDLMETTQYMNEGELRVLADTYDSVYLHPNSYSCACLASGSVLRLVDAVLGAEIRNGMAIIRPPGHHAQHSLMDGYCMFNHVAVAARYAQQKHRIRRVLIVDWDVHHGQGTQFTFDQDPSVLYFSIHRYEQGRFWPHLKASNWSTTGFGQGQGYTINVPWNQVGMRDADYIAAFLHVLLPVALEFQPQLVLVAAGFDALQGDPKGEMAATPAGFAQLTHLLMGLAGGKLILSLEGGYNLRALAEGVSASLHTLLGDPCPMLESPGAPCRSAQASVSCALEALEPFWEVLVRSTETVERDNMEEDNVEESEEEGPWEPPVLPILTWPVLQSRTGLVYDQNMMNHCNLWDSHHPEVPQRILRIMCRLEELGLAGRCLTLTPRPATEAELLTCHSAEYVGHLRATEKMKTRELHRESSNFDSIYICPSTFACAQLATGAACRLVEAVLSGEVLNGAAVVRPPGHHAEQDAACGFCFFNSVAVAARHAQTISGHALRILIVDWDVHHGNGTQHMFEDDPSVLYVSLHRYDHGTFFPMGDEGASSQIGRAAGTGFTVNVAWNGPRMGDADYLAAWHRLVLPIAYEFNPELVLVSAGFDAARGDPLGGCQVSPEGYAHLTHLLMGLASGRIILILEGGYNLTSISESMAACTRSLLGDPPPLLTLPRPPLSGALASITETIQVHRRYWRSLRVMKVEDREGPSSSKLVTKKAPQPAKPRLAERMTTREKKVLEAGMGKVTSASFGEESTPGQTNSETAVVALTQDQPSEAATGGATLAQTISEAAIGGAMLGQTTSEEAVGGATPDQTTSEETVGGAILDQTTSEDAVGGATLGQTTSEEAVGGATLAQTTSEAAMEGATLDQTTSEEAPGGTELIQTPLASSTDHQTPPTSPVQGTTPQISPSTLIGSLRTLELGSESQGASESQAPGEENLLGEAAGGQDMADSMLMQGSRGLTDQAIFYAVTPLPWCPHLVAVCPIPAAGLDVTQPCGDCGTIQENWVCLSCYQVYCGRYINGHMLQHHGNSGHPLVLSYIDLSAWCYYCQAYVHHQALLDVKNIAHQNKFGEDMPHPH
The note with it: at 10 µM.
On to `Cc1cc(C)c(/C=C2\C(=O)Nc3ccccc32)[nH]1`, for which the inhibition stood at 2.33%.

In the case of `O=C1c2ccccc2C(=O)C1c1ccc(Br)cc1`, the inhibition was found to be 86.8%.

As to `COc1ccc(-c2cc(=O)c3c(OC)c(OC)c(OC)c(OC)c3o2)cc1`, the inhibition was -4.13%.

On to `N#C/C(=C\c1cn(-c2ccccc2)c2ccccc12)C(=O)O`, for which the inhibition stood at -2.69%.

As for `N[C@H](C(=O)O)c1ccc(O)c(C(=O)O)c1`, the inhibition worked out at -4.47%.

Turning to `O=C(O)CCCCCCCCC(=O)O`, the inhibition came to 0.43%.

In the case of `O=C1OC2(c3cc(I)c(O)c(I)c3Oc3c2cc(I)c(O)c3I)c2c(Cl)c(Cl)c(Cl)c(Cl)c21`, the inhibition was 31.9% and 41.8%.

In the case of `Cc1cccc(C#Cc2ccccc2)n1`, the inhibition is 94.7%.

Regarding `COc1ccc(-c2cc(=O)c3c(O)c(OC)c(O)cc3o2)cc1OC`, the inhibition worked out at 58.5%.

As to `CNC(=O)c1ccccc1Sc1ccc2c(/C=C/c3ccccn3)n[nH]c2c1`, the inhibition turned out to be 98.1%.

Consider `O=C(O)c1ccc(CN2CCC(CN[C@@H]3C[C@H]3c3ccccc3)CC2)cc1`, for which the inhibition turned out to be 8.19%.

Consider `N=C(N)Nc1ccc(Cl)cc1`, for which the inhibition turned out to be 0.23%.

With `OC(CN1CCNCC1)Cn1c2ccc(Br)cc2c2cc(Br)ccc21` (configuration not stated), the inhibition was -4.75%.

On to `O=c1c2ccccc2nc2n1CCCCC2`, for which the inhibition is 17.6%.

As for `CCc1nc(C(N)=O)c(Nc2ccc(N3CCC(N4CCN(C)CC4)CC3)c(OC)c2)nc1NC1CCOCC1`, the inhibition was 0.8%.

Regarding `NCCNS(=O)(=O)c1ccc(Cl)c2ccncc12`, the inhibition was -2.71%.

On to `O=S(=O)(OC[C@H]1O[C@@](COS(=O)(=O)[O][Al]([OH])[OH])(O[C@H]2O[C@H](COS(=O)(=O)[O][Al]([OH])[OH])[C@@H](OS(=O)(=O)[O][Al]([OH])[OH])[C@H](OS(=O)(=O)[O][Al]([OH])[OH])[C@H]2OS(=O)(=O)[O][Al]([OH])[OH])[C@@H](OS(=O)(=O)[O][Al]([OH])[OH])[C@@H]1OS(=O)(=O)[O][Al]([OH])[OH])[O][Al]([OH])[OH]`, for which the inhibition was -5.96%.

In the case of `O=c1c(O)c(-c2cc(O)c(O)c(O)c2)oc2cc(O)cc(O)c12`, the inhibition was 6.61%.

In the case of `N=C(N)NC(=N)Nc1cccc(Cl)c1`, the inhibition is -4.52%.

For the molecule `c1ccc2[nH]c(-c3cscn3)nc2c1`, the inhibition turned out to be 84.5%.

With `Fc1ccc(-c2nc(-c3c(F)cccc3F)[nH]c2-c2ccncc2)cc1`, the inhibition is -5.55%.

On to `CCc1nn(CCO)c(CC)c1Oc1cc(C#N)cc(C#N)c1`, for which the inhibition was -5.93%.
